Screening data: PubChem, National Center for Advancing Translational Sciences (NCATS)
Most compounds without a hit are left out; they make up all but 18% or so of the library.
TDP1 inh – TDP1 (human) enzyme inhibition. 0.28% of 350,000 active. AID 485290. recombinant TDP1, AlphaScreen DNA substrate cleavage. Potency, µM (titrated, usually from 130 µM), most hits filed as inhibitors. Q9NUW8; note: nearly all actives have a fitted effect of over 40% in size
Target sequence (Q9NUW8 whole entry, looked up): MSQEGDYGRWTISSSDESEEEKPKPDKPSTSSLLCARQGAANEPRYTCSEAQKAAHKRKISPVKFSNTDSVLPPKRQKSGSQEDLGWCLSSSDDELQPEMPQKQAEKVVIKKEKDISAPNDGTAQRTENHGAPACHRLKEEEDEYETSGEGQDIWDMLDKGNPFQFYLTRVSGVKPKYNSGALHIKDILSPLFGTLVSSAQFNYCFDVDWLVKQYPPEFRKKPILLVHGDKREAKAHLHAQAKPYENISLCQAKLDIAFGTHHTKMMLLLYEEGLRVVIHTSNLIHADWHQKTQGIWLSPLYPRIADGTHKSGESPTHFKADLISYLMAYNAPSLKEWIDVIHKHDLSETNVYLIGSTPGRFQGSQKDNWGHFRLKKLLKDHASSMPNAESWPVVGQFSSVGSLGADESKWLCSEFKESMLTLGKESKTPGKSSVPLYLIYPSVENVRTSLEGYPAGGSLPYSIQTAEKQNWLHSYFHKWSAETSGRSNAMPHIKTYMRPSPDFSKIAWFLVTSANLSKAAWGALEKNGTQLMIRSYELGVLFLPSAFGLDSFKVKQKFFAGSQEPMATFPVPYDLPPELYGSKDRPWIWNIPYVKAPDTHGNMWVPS
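Enzyme-compound mixtures sat 15 min at room temperature, followed by a 5 min reaction with 15 nM final substrate and 10 min with AlphaScreen beads. Recombinant human Tdp1 was used at 1 nM final.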
IL-1B inflam inh – inflammasome signaling inhibition, IL-1 beta readout; THP-1 LPS/ATP IL-1B secretion, AlphaLISA, 16 h; stronger effect = lower value; activity change, % at 57.5 µM; 4.7% of 360,000 active; AID 743279; in the data active = activity change below about -50%; inconclusive = mostly about -30% to -49%
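THP-1 cells pretreated 1 hr with compounds (up to 57.5 uM final), then stimulated with LPS (250 ng/mL final) plus ATP (1.25 mM final); secreted IL-1B measured by AlphaLISA after 16 hr, decreased signal indicating inhibition.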
TDP1 cell CPT – growth inhibition of DT40 Tdp1-/-;hTDP1 cells with camptothecin (screen for TDP1 inhibitors); chicken DT40 Tdp1-/-;hTDP1 cells + 20 nM CPT, ATP luminescence, 48 h; 12% of 420,000 active; Potency, µM (series often up to 46.2 µM), most hits filed as inhibitors; note: nearly all actives have a fitted effect of over 55% in size
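Chicken DT40 Tdp1-/- cells stably complemented with human TDP1 were seeded at 400 cells/well in medium containing 20 nM camptothecin, exposed to pin-transferred compounds, and grown at 37 °C for at least 48 hr. Viability was read as ATP luminescence.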
HepG2 viability – HepG2 cytotoxicity, counter-screen for TGF-b inhibitors | HepG2 CAGA-GFP viability, ATP luminescence, 18 h | Potency, µM (highest dose often 46.1 µM), hits mostly cytotoxic | 0.76% of 410,000 active
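HepG2 CAGA-GFP cells (1000/well, DMEM with 1% FBS) received compound, then TGF-beta at 500 pg/mL final, and were incubated 18 hours at 37 degrees C. Viability was read by CellTiter-Glo luminescence. Media-only wells were set as complete cell-killing and DMSO as no toxicity.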
TGFb inhibitor – blocks TGF-b signaling; AID 588855; 1.2% of 410,000 active; Potency, µM (series often up to 46.1 µM), hits mostly inhibitors; HepG2 CAGA-GFP TGF-b/SMAD3 reporter, GFP fluorescence, 18 h; TGF-beta stimulated, 500 pg/mL final; note: nearly all actives have a fitted effect of over 65% in size
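Using HEPG2 CAGA-GFP reporter cells at 1000 cells/well, we pinned test compounds, stimulated with recombinant TGF-beta (500 pg/mL final) and measured total well GFP after 18 h.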
TDP1 cell noCPT – qHTS for Inhibitors of human tyrosyl-DNA phosphodiesterase 1 (TDP1): qHTS in cells in absence of CPT; DT40 Tdp1-/- hTDP1 cells, no CPT, ATP luminescence, 48 h; Potency, µM (titrated, usually from 46.2 µM), usual class: inhibitors; 15% of 420,000 active; note: nearly all actives have a fitted effect of over 55% in size
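Camptothecin absent (DMSO only). Human TDP1-complemented DT40 knockout cells, 400 cells/well, 37 °C for minimum 48 hr; ATP measured via CellTiter-Glo, 30 min dark incubation, luminescence.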
A number is an active result; n = inactive; u = inconclusive; x = no result given. Unless noted, calls come from the whole dose curve; as a rule, active = well fitted curve in the direction sought with a large enough effect; inconclusive = small, poorly fitted or top-dose-only effect, or another doubt; inactive = no such curve, though single readings can be large; an effect the other way counts as inactive or inconclusive.

SMILES	TDP1 inh	IL-1B inflam inh	TDP1 cell CPT	HepG2 viability	TGFb inhibitor	TDP1 cell noCPT
COc1ccc(Cn2c(C(=O)O)c(CNCc3cccs3)c3ccc(C)cc32)cc1	n	x	u	n	u	18µM
Cc1ccc(Cn2nc3n(c2=O)-c2cc(Cl)ccc2OC3)cc1	n	x	n	n	n	n
Cc1ccc(NC(=S)NC(NC(=O)c2ccccc2C)C(Cl)(Cl)Cl)c(C)c1 (stereo not drawn)	n	n	u	n	22µM	u
N=C(N)c1ccc(OCCCOc2ccc(C(=N)N)cc2)cc1	x	x	6.7µM	x	x	6.7µM
O=C(Cn1cnnn1)NCc1ccccc1	n	n	n	n	n	n
Cc1[nH]n(-c2ncc(-c3ccc(Cl)cc3)s2)c(=O)c1C(c1ccc(Cl)cc1)C(C#N)C#N (stereo not drawn)	n	u	n	n	u	u
Cn1c(-c2cccc(OCc3ccccc3)c2)nc2c1c(=O)[nH]c(=O)n2Cc1ccccc1	n	n	21µM	n	n	16µM
Cc1nc2cc(-c3cccc(F)c3)nn2c(C)c1CCC(=O)NC1CCCCC1	n	x	n	n	n	n
CCCC(=O)Nc1nnc(SCc2cc(=O)c3ccc(C)cc3[nH]2)s1	n	x	1.46µM	n	n	0.731µM
CCOc1ccc(CNC(=O)c2oc3c(c2C)-c2nn(Cc4cccc(Cl)c4)cc2CC3)cc1	n	x	18.4µM	n	n	16.4µM
CCOCc1cc(CN2CCN(c3cccc(Cl)c3)CC2)c(O)c2ncccc12	n	x	8.2µM	n	2µM	7.31µM
CSc1cccc(-n2cc(-c3ccc4c(c3)OCO4)[nH]c2=O)c1	n	n	4.6µM	n	n	5.2µM
O=C(CSc1nc(-c2ccc(F)cc2)cs1)NCC1CCCO1 (stereo not drawn)	n	n	n	n	n	21µM
COc1cc(C(=O)Nc2ccc3c(c2)nc(C)n3C)cc(OC)c1OC	x	n	4.11µM	n	n	3.26µM
C#CCN(C[C@@H]1[C@@H](OC(=O)NCC2CCCCC2)[C@@H](OC(=O)NCC2CCCCC2)Cn2c(=O)ccc(=O)n21)S(=O)(=O)c1ccc(C)cc1	x	-106	2.9µM	n	7.1µM	3.3µM
CCC(=O)Nc1ccc(-c2nnc3c4ccccc4c(C)nn23)cc1	n	x	u	n	n	u
CC1(NC(=O)CCNC(=O)c2ccc(C(C)(C)C)cc2)CCS(=O)(=O)C1 (stereo not drawn)	n	n	n	n	n	n
c1ccc(Cn2c[n+](Cc3ccccc3)cn2)cc1	x	n	n	n	n	n
O=c1n(Cc2ccccc2)nc2n1-c1cc(Cl)ccc1OC2	n	x	n	n	u	n
O=C1C[C@H]2C=CCc3cccc(c32)CN1Cc1ccc(Br)cc1	x	x	u	n	n	11µM
CC(C)CC(NC(=O)OC(C)(C)C)c1cn([C@@H](Cc2cc3ccccc3[nH]2)C(=O)N2CCN(C(=O)OC(C)(C)C)CC2)nn1 (stereo partly drawn)	n	u	18µM	n	u	18µM
Cc1cccc(CNC(=O)c2sc(=O)n(Cc3ccc(S(C)(=O)=O)cc3)c2C)c1	x	n	n	n	n	n
CCCN(CCC)C(=O)Cn1c(=O)n(-c2cccc(C(F)(F)F)c2)c(=O)c2c(C)c(C)sc21	n	x	23µM	n	n	21µM
CC(=O)Nc1c(C)nn(-c2ccccc2)c1N1CCC(C(=O)Nc2ccc(F)cc2Cl)CC1	n	x	n	n	u	n
CCCCOc1ccc(C(=O)NCC(=O)NCC(c2cccs2)N2CCOCC2)cc1 (stereo not drawn)	n	n	n	n	n	n
SMILES	TDP1 inh	IL-1B inflam inh	TDP1 cell CPT	HepG2 viability	TGFb inhibitor	TDP1 cell noCPT
Cc1sc2ncnc(N3CCC(C(=O)Nc4ccccc4C(C)(C)C)CC3)c2c1C	n	n	20.6µM	n	n	13µM
COc1ccc(NC(=O)NCc2ccco2)c(OC)c1	n	n	u	n	n	u
COc1ccccc1NC(=O)COc1cccc2c1CCNC2=O	n	n	10.3µM	n	n	6.51µM
O=C1C=C(N(CCO)Cc2ccccc2)c2ccccc2C1=O	n	-97.8	18.4µM	10µM	8.91µM	20.6µM
C=Cc1ccc(Cn2c(C(=O)O)c(CNCCc3ccco3)c3ccc(C)cc32)cc1	n	x	u	n	u	u
O=C(CC1CCCC1)NNC(=O)c1ccc(Br)cc1	n	n	n	n	n	n
CC(C)(C)c1ccc(C(=O)NCC(=O)NCC(C)(C)N2CCOCC2)cc1	n	n	n	n	n	n
O=C(CSc1nc2ncc(Br)cc2[nH]1)c1ccc([N+](=O)[O-])cc1	n	n	18µM	n	u	u
CCOC(=O)N1CCN(C(=O)C2CCN(C(=O)c3ccc(C(C)(C)C)cc3)CC2)CC1	x	n	n	n	n	u
CC(=O)N1CCc2cc(S(=O)(=O)NC(CC(C)C)C(=O)NCCc3ccccc3)ccc21 (stereo not drawn)	n	x	n	n	n	n
O=C(Nc1ccc(Cl)cc1)c1cc(S(=O)(=O)N2CCCCC2)ccc1N1CCOCC1	x	n	n	n	n	u
COc1ccc(NC(=O)Nc2nnc(N3CCCCCC3)s2)cc1	n	x	u	n	n	u
Clc1ccc(CCNc2nc3cc(Cl)c(Cl)cc3n3cnnc23)cc1	n	x	u	n	n	u
COC(=O)[C@@]12CCCCN1[C@H](c1ccc(-c3ccc(C(C)=O)cc3)cc1)[C@H]1C(=O)N(C)C(=O)[C@H]12	n	n	12µM	n	u	15µM
COc1ccc(-c2cn3c(n2)sc2cc(C(=O)NC4CCCCC4)ccc23)cc1	n	x	u	n	n	n
Cc1ccn(CCC(=O)Nc2ccc(-c3ccno3)cc2)n1	n	n	n	n	n	n
N#CC1=C(N)Oc2cc(N)ccc2C1c1ccccc1F (stereo not drawn)	x	n	7.3µM	n	u	8.2µM
O=c1[nH]c(/C=C/c2ccccc2Cl)nc2ccccc12	x	n	16µM	n	n	u
CCOc1ccc2nc(C)cc(C(=O)O)c2c1	n	n	n	n	n	n
C/C=C/c1ccc(OCC(=O)Nc2ccc(OC)c(OC)c2)c(OC)c1	n	n	16.4µM	n	n	23.1µM
CC(=O)NCCC(=O)Nc1cc(S(=O)(=O)N2CCOCC2)ccc1Oc1ccc(F)cc1	n	n	n	n	n	n
N#Cc1cccc(OCCCN2CCC(C(O)(c3ccccc3)c3ccccc3)CC2)c1	x	-57	u	x	x	16µM
